According to the OligoGym collection:

What was measured:
Test in all cases: pooled miR-30 sensor sort-seq; sequence = guide strand
Details in all cases: shRNA
ZNF169 = target: ZNF169
ZNF160 = target: ZNF160
ZNF146 = target: ZNF146
ZNF512B = target: ZNF512B
ZNF592 = target: ZNF592
ZNF836 = target: ZNF836
Note: reference of the scale not given here.

## ATATTGTCTGAGGAGCTGCGAG
ZNF169
  sensor-assay potency score (higher = more potent): -1.34

## TTGATCTCTTTTACCTTCTTTC
ZNF160
  sensor-assay potency score (higher = more potent): -0.844

## TTTATGAGGTACTTCTTCTGGC
ZNF146
  sensor-assay potency score (higher = more potent): 0.438

## TATTGTCTGAGGAGCTGCGAGC
ZNF169
  sensor-assay potency score (higher = more potent): -1.19

## ATGTTTAATGACATACTGCTTT
ZNF146
  sensor-assay potency score (higher = more potent): -0.84

## TTCCACAAACATTGCATTCGTA
ZNF146
  sensor-assay potency score (higher = more potent): 0.428

## TGAATTTTGAGTGAAAACCTTG
ZNF160
  sensor-assay potency score (higher = more potent): -0.306

## TAGAAGGAGGGCTATCTTCTGG
ZNF169
  sensor-assay potency score (higher = more potent): -0.694

## TTGAGAACTGAGAGAAAGCTTT
ZNF146
  sensor-assay potency score (higher = more potent): -0.35

## TTCGTCGCCTTGCTCCAGCTGT
ZNF169
  sensor-assay potency score (higher = more potent): -0.551

## TGAGTTTGGACACTTCACCCTC
ZNF512B
  sensor-assay potency score (higher = more potent): -0.0834

## TTGTTGAAGACCATTTCACAGG
ZNF592
  sensor-assay potency score (higher = more potent): -0.934

## TTGAAGACCATTTCACAGGAGC
ZNF592
  sensor-assay potency score (higher = more potent): -0.241

## TTTGTTTTCTACATCCTCTTGA
ZNF836
  sensor-assay potency score (higher = more potent): 0.866
